Laboratory results from PubChem BioAssay.
“And” between values parts separate entries of the source, which are not always exact repeats. Equal values may be shown once. Values without a mark were called inactive. The source made the active and inactive calls. Cut-off read from the data, not from the text of the source, unless noted: active = inhibition above about 42%; inactive = the rest.

Experiments:
[1] = StAR promoter reporter inhibitors, counter-screen for LRH-1 inverse agonist project, cell-based, luminescence, high throughput (AID 651611; in the data active = inhibition above about 28%); settings: StAR promoter luciferase reporter counterscreen, at 3.6 µM, stronger effect = higher value
[2] = target: Nuclear receptor subfamily 5 group A member 2 (Homo sapiens) (UniProt O00482); test: NR5A2 activity suppression in reporter cells – cell-based, luminescence, confirmation (AID 651613); settings: cell-based LRH-1 luciferase reporter, inverse agonism; at 3.6 µM; stronger effect = higher value;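 note: HEK293T cells co-transfected with LRH-1 and StAR promoter luciferase reporter; 0% = vehicle wells and 100% = parental cells lacking receptor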
[3] = target: Steroidogenic factor 1 (Homo sapiens) (UniProt Q13285); test: inverse agonism at SF1 nuclear receptor – cell-based, luminescence, high throughput, counter-screen for LRH-1 inverse agonist project (AID 651614; in the data active = inhibition above about 44%;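 note: cells cotransfected with StAR promoter reporter and SF1 expression vector; 0% = vehicle on cells with receptor and 100% = vehicle on cells lacking receptor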); settings: cell-based SF1 luciferase reporter, at 3.6 µM, stronger effect = higher value
[4] = compounds suppressing VP16-driven luciferase signal – cell-based, luminescence, high throughput, counter-screen for LRH-1 inverse agonist project (AID 651615; in the data active = inhibition above about 33%); settings: Gal4-VP16 luciferase reporter cells, at 3.6 µM, stronger effect = higher value

Sequence of Steroidogenic factor 1 (Homo sapiens) (Q13285 whole entry, looked up, the tested form may be a part): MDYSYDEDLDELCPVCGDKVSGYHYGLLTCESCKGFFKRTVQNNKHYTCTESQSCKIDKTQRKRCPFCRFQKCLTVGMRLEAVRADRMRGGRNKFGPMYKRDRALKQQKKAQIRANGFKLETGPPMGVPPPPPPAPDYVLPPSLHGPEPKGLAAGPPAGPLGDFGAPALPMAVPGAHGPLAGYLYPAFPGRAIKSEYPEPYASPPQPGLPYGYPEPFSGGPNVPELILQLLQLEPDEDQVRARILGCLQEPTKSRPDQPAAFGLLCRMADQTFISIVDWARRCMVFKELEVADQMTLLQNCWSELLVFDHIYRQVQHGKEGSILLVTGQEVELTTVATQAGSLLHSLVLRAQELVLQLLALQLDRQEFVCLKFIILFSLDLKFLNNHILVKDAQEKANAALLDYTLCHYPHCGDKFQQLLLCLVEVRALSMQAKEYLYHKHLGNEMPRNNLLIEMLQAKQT
Sequence of Nuclear receptor subfamily 5 group A member 2 (Homo sapiens) (O00482 whole entry, looked up): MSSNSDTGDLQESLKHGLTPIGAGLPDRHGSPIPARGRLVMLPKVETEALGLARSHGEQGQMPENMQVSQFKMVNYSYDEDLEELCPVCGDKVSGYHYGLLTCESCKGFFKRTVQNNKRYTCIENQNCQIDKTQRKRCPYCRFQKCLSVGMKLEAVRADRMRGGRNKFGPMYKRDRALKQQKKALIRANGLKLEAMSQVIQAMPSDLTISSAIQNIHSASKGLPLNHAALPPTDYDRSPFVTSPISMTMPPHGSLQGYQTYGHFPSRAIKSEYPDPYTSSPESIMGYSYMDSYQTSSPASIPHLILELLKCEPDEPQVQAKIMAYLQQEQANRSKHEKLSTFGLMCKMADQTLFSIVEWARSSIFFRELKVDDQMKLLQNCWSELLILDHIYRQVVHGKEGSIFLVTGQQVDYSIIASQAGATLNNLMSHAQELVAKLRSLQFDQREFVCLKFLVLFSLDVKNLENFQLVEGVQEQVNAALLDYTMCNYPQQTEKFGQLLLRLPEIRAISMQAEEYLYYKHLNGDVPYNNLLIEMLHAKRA

Structure (SMILES) | inhibition [1] | inhibition [2] | inhibition [3] | inhibition [4]
Cn1cccc1C(=O)OCC(=O)NCCCc1ccccc1 | 3.25% | 54% (active) | 44.4% (active) | -22%
O=C(N/N=C/c1ccc([N+](=O)[O-])o1)c1ccc2c(c1)OCO2 | 37.2% (active) | 78.3% (active) | 91.2% (active) | -5.58%
Cc1ccc(Nc2nc(-c3cccnc3)nc3ccccc23)cc1 | 36.1% (active) | 54.1% (active) | 59.5% (active) | 14%
Cc1cc(C)c2c(N)c3cccc(C)c3nc2n1 | 30.8% (active) | 105% (active) | 45.8% (active) | 89% (active)
COc1cc(NCCCCCCN)c2ncccc2c1OC | 22.3% | 49% (active) | 43.6% (active) | -3%
COc1ccc(CCNC(=O)COC(=O)c2cc(Cl)nc(Cl)c2)cc1 | 3.74% | 47.4% (active) | 51.4% (active) | -2.65%
COc1ccc2c(c1)CCN(C(=O)CCl)C2C1C(=O)CCCC1=O (stereo not drawn) | 10.2% | 59% (active) | 54.4% (active) | -6.95%
O=c1c2ccccc2ncn1Cc1ccco1 | 1.6% | 10.5% | 18.4% | 0.81%
Cc1cc(C(=O)NC2CCCc3c2cnn3-c2cccc(C)c2C)n(C)n1 (stereo not drawn) | 33.4% (active) | 68.2% (active) | 58.4% (active) | 59.1% (active)
NC(=S)NNc1cc(Cl)cc(Cl)c1 | 12.8% | 50.1% (active) | 40.4% | 11.7%
O=C1c2cc(F)ccc2-n2c1nc1ccccc1c2=O | 50.5% (active) | 72.4% (active) | 73.9% (active) | 67.9% (active)
C[n+]1c2cc(N)ccc2cc2ccc(N)cc21 | 34.8% (active) and 28.5% (active) | 109% (active) and 105% (active) | 79.5% (active) and 66.7% (active) | 95.3% (active) and 92.1% (active)
O=C(Cn1cnc2c(nnn2-c2ccccc2)c1=O)NCC1CCCO1 (stereo not drawn) | -2.93% | 16.6% | -2.18% | 7.48%
C#Cc1ccc(NC(=O)C2(C)CCN2C(=O)Cc2ccc(C(C)(C)C)cc2)cc1 (stereo not drawn) | 4% | 48% (active) | 39% | 43.9% (active)
CC[C@@H](C(=O)[C@@H](C)[C@@H](O)[C@H](C)[C@@H]1O[C@@H]([C@@H](CC)C(=O)O)CC[C@@H]1C)[C@H]1O[C@]2(C=C[C@@H](O)[C@]3(CC[C@@](C)([C@H]4CC[C@](O)(CC)[C@H](C)O4)O3)O2)[C@H](C)C[C@@H]1C | 87% (active) | 103% (active) | 92.7% (active) | 92.3% (active)
O=C(O)/C=C/C(=O)Nc1ccccc1SC(F)(F)C(F)(F)C(F)(F)F | 20.1% | 54.8% (active) | 45.5% (active) | 6.88%
O=[N+]([O-])c1cccc(-c2ccc(/C=N/NC(=S)NCc3ccco3)o2)c1 | 10.6% | 48.5% (active) | 51.2% (active) | -3.67%
O=C(c1ccc(Oc2ccc([N+](=O)[O-])cc2Cl)cc1)N1CCCC1 | 6.61% | 46.2% (active) | 58.9% (active) | 4.32%
O=C1c2ccccc2-n2c1nc1ccccc1c2=O | 41.1% (active) | 66.7% (active) | 57.8% (active) | 51% (active)
O=C(c1ccccc1)N1CCN(c2ccc([N+](=O)[O-])c(N3CCOCC3)c2)CC1 | 9.16% | 39.5% | 34.7% | 3.81%
Cc1ccc(C2CC(C(F)(F)F)n3nc(C(=O)NCc4ccco4)cc3N2)cc1 (stereo not drawn) | 0.64% | 44.1% (active) | 44.8% (active) | -8.91%
CC(NC(=O)CCl)c1ccccc1Br (stereo not drawn) | 23.9% | 60.2% (active) | 57.4% (active) | -27.4%
Cc1ccc(SCC(=O)Nc2ccc(N3CCOCC3)cc2)c(C)c1 | 16.4% | 63.3% (active) | 56.5% (active) | -1.3%
COc1ccc(NC(=O)CS(=O)(=O)c2ccc(C)cc2)c(OC)c1 | 17% | 53.1% (active) | 56% (active) | -1.68%
Cc1no[n+]([O-])c1COc1ccccc1/C=N/n1nnnc1N | 7.3% | 48.8% (active) | 43% (active) | -13.9%
Cc1nnc(SCC(=O)Nc2sc3c(c2C(N)=O)CCCC3)[nH]c1=O | 10.4% | 46.6% (active) | 29.9% | -3.51%

Structure (SMILES) | inhibition [1] | inhibition [2] | inhibition [3] | inhibition [4]
O=C(Nc1nc2c(Cl)cccc2s1)c1ccc([N+](=O)[O-])o1 | 10.3% | 65.3% (active) | 62.2% (active) | -6.76%
COc1ccccc1Oc1nnnn1-c1ccc(C(N)=O)cc1 | 15.4% | 48% (active) | 51.8% (active) | -9.03%
CNC(=O)c1nc(C)c(C2(C)CC(c3cccc([N+](=O)[O-])c3)=NO2)s1 (stereo not drawn) | 8.75% | 27% | 35.6% | -1.29%
CC(=O)c1ccc(NC(=O)COc2ccccc2C(=O)Nc2ccccc2)cc1 | 5.25% | 54.9% (active) | 45.9% (active) | -21.9%
Cc1ccc(NC(=O)c2ccc([N+](=O)[O-])o2)c(C)c1 | 11.1% | 54.7% (active) | 54.6% (active) | -6.21%
Cc1cccc2cc(C#N)c(SCC(=O)N3CC(=O)Nc4ccccc43)nc12 | 53.7% (active) | 23.3% | 38.1% | 38.5% (active)
Cc1c(Cl)cccc1NC(=O)CSc1nnc(C)n1CC1CCCO1 (stereo not drawn) | -4.11% | 38.1% | 14.9% | -6.95%
O=C(Cn1cnc2c(nnn2-c2ccccc2)c1=O)NCCc1ccccc1 | 13.4% | 50.9% (active) | 51% (active) | -7.88%
Cc1cc(Cl)ccc1NC(=O)CN1C(=O)C(=O)N(C2CCCC2)C1=O | 5.58% | 50.9% (active) | 43.8% (active) | 1.38%
Nc1nc(-c2ccccc2)c(CCCOc2ccc(NC(=O)CBr)cc2)c(=O)[nH]1 | 15.7% | 61.6% (active) | 48.9% (active) | -15.6%
C[C@@H]1CN([C@@H](C)CO)S(=O)(=O)c2ccc(-c3ccc(C#N)cc3)cc2O[C@@H]1CN(C)Cc1ccccn1 | 24.5% | 51.8% (active) | 48% (active) | -14.3%
CCN(Cc1ccccc1)c1ccc(/C=N/N2CCOCC2)cc1 | -41.2% | 26% | 34.2% | -9.02%
O=C(COc1ccc2c3c(c(=O)oc2c1)CCCC3)NCCN1CCOCC1 | 0.51% | 41.4% (active) | 23.5% | -1.02%
CC(=O)Nc1ccc(NC(=O)CSc2nnc(COc3ccccc3C)n2CC2CCCO2)cc1 (stereo not drawn) | 16.5% | 64.6% (active) | 57.3% (active) | -5.23%
COc1cc(C2c3cc4c(cc3OC(NNC(N)=S)C2C)OCO4)cc(OC)c1OC (stereo not drawn) | 49.2% (active) | 35.4% | 44.2% (active) | 14%
CC(=O)Nc1cc(-c2cccc(NS(C)(=O)=O)c2)cn2c(-c3ccccc3)cnc12 | 28% (active) | 40.4% | 34.3% | -8.63%
COc1ccc(OCCNC(=O)C2(C)CCN2Cc2ccc3ccccc3c2)cc1 (stereo not drawn) | 13.6% | 45.2% (active) | 43.2% (active) | 1.36%
COc1cccc(/C=N/Nc2nc(Nc3ccccc3)nc(-n3nc(C)cc3C)n2)c1O | 40.7% (active) | -7.01% | 0.2% | -6.05%
CCCCOCCCNc1ncnc2c1[nH]c1ccccc12 | 13.1% | 50% (active) | 53.6% (active) | 42.3% (active)
O=C(CN1C(=O)NC2(CCOc3ccccc32)C1=O)Nc1cccc([N+](=O)[O-])c1 (stereo not drawn) | 13.7% | 58.6% (active) | 53.6% (active) | -15.2%
CCN(CC)c1ccc(C2=NNC(=O)CC2C)cc1[N+](=O)[O-] (stereo not drawn) | -14.3% | 17% | 21.7% | -1.3%
O=C(CCl)Nc1cccc2ncccc12 | 55.6% (active) | 61.7% (active) | 60.9% (active) | -58.5%
O=C(Sc1cccc2cccnc12)c1ccccc1Br | 86.8% (active) | 92.1% (active) | 85.5% (active) | 88% (active)
COc1cc(-c2cc(NC=O)c3ncc(-c4ccc(C(C)=O)cc4)n3c2)ccc1O | 56.8% (active) | 64.4% (active) | 60.6% (active) | -49.1%
COc1ccc(-c2oc(=O)c3cc(OC)c(OC)cc3c2C#CCCO)cc1 | 33.4% (active) | 28.7% | 29.1% | -1.67%
Cc1cc(Br)ccc1NC(=O)CN1C(=O)C2CC=CCC2C1=O (stereo not drawn) | 7.07% | 61.7% (active) | 44.1% (active) | -7.81%
